Values joined by “and” are separate entries in the source; they are usually repeats but may differ in a detail not shown here. Equal entries are not always repeated. Results filed as inconclusive are left out. Active and inactive are the calls of the source. Unless noted, the call rests on the fitted dose curve; in most records, active means well fitted curve in the direction sought with a large enough effect; inconclusive means small, poorly fitted or top-dose-only effect, or another doubt; inactive means no such curve, though single readings can be large; an effect the other way counts as inactive or inconclusive.
Key:
[1] = qHTS assay for small molecule disruptors of the mitochondrial membrane potential - 1 hr assay (AID 651754; calls by dose curve; further: on the % scale 0 is the no-effect control and ±100 the full control effect; nearly all actives have a fitted effect of over 35% in size)
Method in brief: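 HepG2, 2,000 cells/well, overnight attachment; cpd or DMSO 1 hr, 37C/5% CO2; Mito-MPS dye 30 min, 37C; fluorescence monomer (490/535) and aggregate (540/590).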

[2] = qHTS assay for small molecule disruptors of the mitochondrial membrane potential - 5 hr assay (AID 651755; calls by dose curve; further: on the % scale 0 is the no-effect control and ±100 the full control effect; nearly all actives have a fitted effect of over 40% in size)
Method in brief: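 HepG2 cells, attached overnight at 37C, were exposed to compound or DMSO for 5 hr at 37C, 5% CO2. Mito-MPS dye was then added for 30 min, and fluorescence read at 490/535 nm (monomers) and 540/590 nm (aggregates).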

[3] = qHTS assay to identify small molecules that stimulate interleukin-8 (IL-8) secretion (AID 651758; active means well fitted activation curve with a large enough effect in the signal ratio; the % refers to the signal ratio; further: 0% is about no effect)
Method in brief: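 THP-1, 2000 cells/well; cpd 16 h, 37 C; add cryptate + XL665 anti-IL-8 Abs; RT 1-3 h; TR-FRET read.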

[4] = qHTS assay for environmental chemicals that activate the Aryl hydrocarbon Receptor (AhR) signaling pathway (AID 651777); conditions: 1A2-DRE human hepatoma cells, luciferase, 24 h; activation: active compounds read high; further: % of control where 0% means no effect; nearly all actives have a fitted effect of over 15% in size
Method in brief: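 Reporter gene assay: hepatoma cells with DRE/CYP1A2-luciferase, 24 hr compound incubation at 37 C, 5% CO2, luminescence after One-Glo (30 min, RT).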

[5] = target: Peroxisome proliferator-activated receptor alpha (Homo sapiens) (UniProt Q07869); assay: qHTS assay for small molecule agonists of the peroxisome proliferator-activated receptor alpha (PPARalpha) signaling pathway (AID 651778); conditions: PathHunter PPARalpha complementation, chemiluminescence, 6 h; active compounds read high; further: % of control where 0% means no effect
Method in brief: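 Cells plated at 2,000/well and held overnight at 37 C, 5% CO2, then compound added by pin tool for 6 hr; after PathHunter detection reagent and 60 min at room temperature, chemiluminescence from enzyme complementation was read.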

[6] = target: Nuclear receptor ROR-gamma (Homo sapiens) (UniProt P51449); assay: qHTS assay for small molecule antagonists of the retinoid-related orphan receptor gamma (ROR-gamma) signaling pathway (AID 651802);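 further: luciferase reporter luminescence driven by ROR response element; series mostly up to about 92 µM; on the % scale 0 is the no-effect control and ±100 the full control effect; nearly all actives have a fitted effect of over 60% in size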
Method in brief: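 CHO, TET-inducible ROR + RORE-LUC reporter, 1536-well qHTS. Compound pinned, doxycycline added, 16hr 37C/5% CO2. ONE-Glo, 30 min RT, luminescence; signal drop scored as antagonism.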

[7] = qHTS assay for small molecule agonists of the antioxidant response element (ARE) signaling pathway measured by Nrf2-dependant transcriptional activity (AID 720636; active means well fitted curve in the direction sought with a large enough effect in the repeat runs; an effect the other way counts as inactive or inconclusive;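 further: HepG2 cells with an ARE-driven luciferase reporter; % of control where 0% means no effect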)
Method in brief: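 Nrf2-dependent transcription is measured in ARE-luc HepG2 cells: compound is applied for 16 hr at 37 C after a 6 hr attachment period, and luciferase activity is quantified by luminescence using ONE-Glo.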

[8] = qHTS assay for small molecule antagonists of the retinoid-related orphan receptor gamma (ROR-gamma) signaling pathway - cell viability counter screen (AID 720652; active means well fitted curve in the direction sought with a large enough effect in the repeat runs; an effect the other way counts as inactive or inconclusive;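 further: series mostly up to about 92 µM; compound exposure lasted 16 hr before ATP read; on the % scale 0 is the no-effect control and ±100 the full control effect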)
Method in brief: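 Luminescence from CellTiter-Glo after 30 min at room temperature reported cellular ATP as the cytotoxicity measure. Cells were the CHO reporter line with doxycycline-induced ROR-gamma expression, exposed to compound for 16 hr at 37 C.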

[9] = qHTS assay for small molecule agonists of the antioxidant response element (ARE) signaling pathway measured by Nrf2-dependant transcriptional activity - cell viability counter screen (AID 720653; active means well fitted curve in the direction sought with a large enough effect in the repeat runs; an effect the other way counts as inactive or inconclusive; further: on the % scale 0 is the no-effect control and ±100 the full control effect); conditions: ARE-bla HepG2 viability, CellTiter-Glo ATP luminescence, 16 h; active compounds read low
Method in brief: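 ARE-bla HepG2 cells (2,000/well) rested 5 hrs at 37C/5% CO2, then exposed to compounds in DMSO for 16 hrs. Viability was read in the same wells as intracellular ATP by luminescence, 30 min at room temperature after reagent addition.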

[10] = qHTS assay for cell viability of HEK293 cells (AID 743288); conditions: ATP luminescence (CellTiter-Glo), 18 h, active compounds read low; further: on the % scale 0 is the no-effect control and ±100 the full control effect; nearly all actives have a fitted effect of over 50% in size
Method in brief: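 Environmental chemicals tested in qHTS format against parental HEK293 cells; 18 h treatment, 37 C; read-out ATP luminescence (CellTiter-Glo), 30 min RT development.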

[11] = qHTS assay for cell viability of the p53RE-bla HCT-116 cell line (AID 743292); further: on the % scale 0 is the no-effect control and ±100 the full control effect; nearly all actives have a fitted effect of over 55% in size
Method in brief: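 ATP-based luminescence, 16 h compound exposure at 37 C, p53RE-bla HCT-116 cells at 4,000/well.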

[12] = target: Nuclear receptor subfamily 1 group I member 2 (Rattus norvegicus) (UniProt Q9R1A7); assay: qHTS assay for small molecule activators of the rat pregnane X receptor (rPXR) signaling pathway (AID 651751; call rule not given here; further: 0% is about no effect); conditions: rPXR reporter cells, luciferase (One-Glo), 24 h
[13] = target: Tumor necrosis factor (Homo sapiens) (UniProt P01375); assay: qHTS assay to identify small molecules that stimulate Tumor Necrosis Factor-alpha (TNF-alpha) secretion (AID 651757; active means well fitted curve in the direction sought with a large enough effect in the signal ratio; the % refers to the signal ratio; further: 0% is about no effect)
Method in brief: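 Read-out is HTRF, a TR-FRET sandwich of cryptate- and XL665-labeled anti-TNF-alpha antibodies detecting cytokine secreted by THP-1 cells. Cells had been incubated with test compounds at 37 C for 17 hrs beforehand.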

[14] = qHTS assay for small molecule activators of the human pregnane X receptor (PXR) signaling pathway (AID 720659; call rule not given here; further: 0% is about no effect)

Chain of Nuclear receptor ROR-gamma (Homo sapiens) (P51449 whole entry, looked up): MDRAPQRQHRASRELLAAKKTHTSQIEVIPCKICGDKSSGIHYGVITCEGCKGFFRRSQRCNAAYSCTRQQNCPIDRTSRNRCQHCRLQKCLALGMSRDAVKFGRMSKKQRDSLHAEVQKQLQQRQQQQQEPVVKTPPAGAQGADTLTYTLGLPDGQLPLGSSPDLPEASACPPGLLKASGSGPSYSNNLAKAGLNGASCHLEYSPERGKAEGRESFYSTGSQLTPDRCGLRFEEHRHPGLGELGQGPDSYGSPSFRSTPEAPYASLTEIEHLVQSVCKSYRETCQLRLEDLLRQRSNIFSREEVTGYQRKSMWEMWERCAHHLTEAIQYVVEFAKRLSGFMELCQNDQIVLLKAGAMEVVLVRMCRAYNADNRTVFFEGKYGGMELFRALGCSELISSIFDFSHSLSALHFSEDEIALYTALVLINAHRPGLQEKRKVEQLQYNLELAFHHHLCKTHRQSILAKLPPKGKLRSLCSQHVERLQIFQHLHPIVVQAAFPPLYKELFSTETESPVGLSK
Chain of Nuclear receptor subfamily 1 group I member 2 (Rattus norvegicus) (Q9R1A7 whole entry, looked up): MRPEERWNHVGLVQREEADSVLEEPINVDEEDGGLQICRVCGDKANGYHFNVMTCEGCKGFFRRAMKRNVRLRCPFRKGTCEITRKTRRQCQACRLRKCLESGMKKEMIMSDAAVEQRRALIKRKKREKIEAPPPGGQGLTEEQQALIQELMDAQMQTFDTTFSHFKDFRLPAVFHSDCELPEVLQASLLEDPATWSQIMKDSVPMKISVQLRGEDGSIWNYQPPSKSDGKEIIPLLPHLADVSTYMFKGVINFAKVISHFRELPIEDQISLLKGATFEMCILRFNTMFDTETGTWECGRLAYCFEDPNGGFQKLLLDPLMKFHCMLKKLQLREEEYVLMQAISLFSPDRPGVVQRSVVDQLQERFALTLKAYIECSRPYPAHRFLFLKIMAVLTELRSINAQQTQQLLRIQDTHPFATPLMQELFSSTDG
Chain of Peroxisome proliferator-activated receptor alpha (Homo sapiens) (Q07869 whole entry, looked up): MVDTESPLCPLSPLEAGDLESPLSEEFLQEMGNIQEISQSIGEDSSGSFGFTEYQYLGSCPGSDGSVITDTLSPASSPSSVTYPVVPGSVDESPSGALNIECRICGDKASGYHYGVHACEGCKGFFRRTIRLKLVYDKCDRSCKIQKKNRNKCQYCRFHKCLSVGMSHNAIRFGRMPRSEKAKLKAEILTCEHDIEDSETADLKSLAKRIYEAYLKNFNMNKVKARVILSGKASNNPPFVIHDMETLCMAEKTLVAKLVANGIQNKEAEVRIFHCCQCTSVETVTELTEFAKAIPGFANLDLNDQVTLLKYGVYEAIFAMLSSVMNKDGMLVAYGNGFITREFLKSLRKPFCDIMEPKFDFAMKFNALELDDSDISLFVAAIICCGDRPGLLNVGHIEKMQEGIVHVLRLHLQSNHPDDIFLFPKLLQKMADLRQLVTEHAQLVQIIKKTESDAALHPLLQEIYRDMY
Chain of Tumor necrosis factor (Homo sapiens) (P01375 whole entry, looked up): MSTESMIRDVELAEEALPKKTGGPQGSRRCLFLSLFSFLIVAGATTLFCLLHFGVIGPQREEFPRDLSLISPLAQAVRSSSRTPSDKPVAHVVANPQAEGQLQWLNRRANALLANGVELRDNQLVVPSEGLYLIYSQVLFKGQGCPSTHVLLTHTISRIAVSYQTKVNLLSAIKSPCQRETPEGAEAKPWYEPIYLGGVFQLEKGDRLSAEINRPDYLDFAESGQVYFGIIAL

N#CC1(O)CCCCC1
inactive: Potency [1] | Potency [2] | Potency [3] | activation [4] 2.1% | max response [5] -1.44% | Potency [6] | outcome [7] | Potency [8] | max response [9] 5.72% | max response [10] 1.77% | Potency [11] | max response [12] 2.59%

CC(=O)CCc1ccccc1
inactive: Potency [1] | Potency [2] | Potency [13] | max response [5] 0.48% | Potency [6] | outcome [7] | Potency [8] | max response [9] 0.255% | max response [10] 0.331% | Potency [11] | max response [12] 3.15% | outcome [14]

N#Cc1ccccc1
inactive: Potency [1] | Potency [2] | Potency [13] | max response [5] -0.81% | Potency [6] | outcome [7] | Potency [8] | max response [9] 0.163% | max response [10] 7.56% | Potency [11] | max response [12] -4.02% | outcome [14]

O=[N+]([O-])c1ccc(CCO)cc1
inactive: Potency [1] | Potency [2] | activation [4] 0.416% | max response [5] -1.57% | Potency [6] | outcome [7] | Potency [8] | max response [9] -24.2% | max response [10] -6.69% | max response [12] 0.179% | outcome [14]

C1CCC2OC2C1 (centres undefined)
inactive: Potency [1] | Potency [2] | Potency [13] | max response [5] -2.34% | Potency [6] | outcome [7] | Potency [8] | max response [9] -3.72% | max response [10] -1.95% | Potency [11] | max response [12] -4.14% | outcome [14]

CC(=O)c1ccccn1
inactive: Potency [1] | Potency [2] | Potency [3] | activation [4] -0.723% | max response [5] 0.325% | Potency [6] | outcome [7] | Potency [8] | max response [9] 5.72% | max response [10] -9.54% | Potency [11] | max response [12] 2.33% | outcome [14]

Clc1ccccn1
inactive: Potency [1] | Potency [2] | Potency [13] | max response [5] -1.35% | Potency [6] | outcome [7] | Potency [8] | max response [9] -1.74% | max response [10] -2.77% | Potency [11] | max response [12] -2.56% | outcome [14]

CC(C)CO
inactive: Potency [1] | Potency [2] | Potency [13] | activation [4] -1.47% | Potency [6] | outcome [7] | Potency [8] | max response [9] -4.27% | max response [10] 4.23% | Potency [11] | max response [12] 1.55% | outcome [14]

CCN(Cc1ccccc1)c1ccccc1
inactive: Potency [1] | Potency [2] | Potency [3] | activation [4] 0.346% | max response [5] 3.08% | Potency [6] | outcome [7] | Potency [8] | max response [9] -1.24% | Potency [11] | max response [12] -3.13% | outcome [14]

Cc1ccc(C(C)(C)C)cc1
inactive: Potency [1] | Potency [2] | Potency [3] | activation [4] -0.334% | max response [5] 3.18% | Potency [6] | outcome [7] | Potency [8] | max response [9] -0.19% | Potency [11] | max response [12] -0.498% | outcome [14]

COC(=O)CC#N
inactive: Potency [1] | Potency [2] | Potency [3] | activation [4] -0.763% | max response [5] -2.71% | Potency [6] | outcome [7] | Potency [8] | max response [9] -4.65% | max response [12] -1.86% | outcome [14]

O=C(O)/C=C/C(=O)O
inactive: Potency [1] | Potency [2] | Potency [3] | max response [5] -1.33% | Potency [6] | outcome [7] | max response [9] 17.2% | max response [10] -0.445% | Potency [11] | max response [12] 2.11% | outcome [14]

CCCCC(CC)COC(=O)CCCCC(=O)OCC(CC)CCCC (centres undefined)
inactive: Potency [1] | Potency [2] | Potency [13] | activation [4] -0.729% and -3.02% | max response [5] -4.18% and -1.05% | outcome [7] | Potency [8] | max response [9] 11.7% and -4.79% | max response [10] -4.22% and -9.58% | Potency [11] | max response [12] 3.13% and -1.3% | outcome [14]

Reference: PubChem BioAssay (NCATS)
